Experimental data as given in PubChem BioAssay AID2677 (National Center for Advancing Translational Sciences (NCATS), 2010).
The other results are listed elsewhere or left out. Records with an inconclusive call do not appear. Activity calls are given as the source filed them. Calls come from the whole dose curve; as a rule, active = well fitted inhibition curve with a large enough effect; inconclusive = small, poorly fitted or top-dose-only effect; inactive = no such curve, though single readings can be large or run the other way.

Biological target: Lysine-specific demethylase 4E (Homo sapiens) (UniProt B2RXH2)
Assay: Confirmation qHTS Assay for Inhibitors of Human Jumonji Domain Containing 2E (JMJD2E)
Details: Recombinant JMJD2E, FDH-coupled NADH fluorescence (FDH is formaldehyde dehydrogenase)
Description: The fine interplay among methylation states of several lysine residues on the tails of histone proteins is a major determinant of the transcriptional state of the associated DNA coding regions and is commonly referred to as the histone code. Histone lysine demethylases catalyze the removal of methyl groups from methylated lysine sidechains on histones H3 and H4, thus antagonizing the reactions catalyzed by histone lysine methyltransferases. […] In search for novel inhibitors of JMJD2E demethylase, a member of the largest set of histone demethylases belonging to the Fe(II) and 2-oxoglutarate oxygenase (2OG) superfamily, we performed a quantitative high-throughput screen (Inglese 2006) by using an assay which utilizes a trimethylated peptide substrate corresponding to a fragment of histone H3 (sequence ARKme3STGGK) with detection of the formaldehyde co-product in real time by a formaldehyde dehydrogenase (FDH) coupled reaction. FDH catalyzes oxidation of formaldehyde to formic acid with the concomitant reduction of the non-fluorescent beta-nicotinamide adenine dinucleotide hydrate (NAD+) cofactor to the fluorescent NADH co-product. References: Inglese, J., Auld, D., Jadhav, A., Johnson, R., Simeonov, A., Yasgar, A., Zheng, W. and Austin, C. Proc Natl Acad Sci USA 2006, 103, 11473-11478. N. R. Rose, S. S. Ng, J. Mecinovic, B. M. Lienard, S. H. Bello, Z. Sun, M. A. McDonough, U. Oppermann and C. J. Schofield, J Med Chem, 2008, 51, 7053-7056. Sakurai, M., Rose, N., Schultz, L., Quinn, A., Jadhav, A., Ng, S., Oppermann, U., Schofield, C.J. and Simeonov, A. Mol BioSystems 2009, in press. S. Michael, D. Auld, C. Klumpp, A. Jadhav, W. Zheng, N. Thorne, C. Austin, J. Inglese and A. Simeonov, Assay Drug Dev Technol, 2008, 6, 637-657. Assay Provider: Structural Genomics Consortium [SGC] Screening Center PI: Austin, C.P. Screening Center: NIH Chemical Genomics Center [NCGC]
Reagents and Controls: Ferrous ammonium sulfate, (+)-sodium L-ascorbate, beta-nicotinamide adenine dinucleotide hydrate (NAD+), Tween-20, formaldehyde dehydrogenase from P. putida (FDH), and disodium 2-oxoglutarate were from Sigma (St. Louis, MO). Black solid-bottom 384-well or 1,536-well assay plates were from Greiner Bio-One (Monroe, NC). Enzyme was supplied by Prof. Udo Oppermann, SGC-Oxford. […] The trimethylated histone peptide substrate ARK(me3)STGGK was synthesized and HPLC-purified by the Tufts University Core Facility (Boston, MA). Substrate solution (Sakurai 2009) contained 50 uM ARK(me3)STGGK, 0.00025 U/uL FDH, 50 uM 2-oxoglutarate, 250 uM NAD+, 1 mM ascorbate, and 10 uM ferrous ammonium sulfate. Controls and plate map: Buffer (150 mM HEPES pH 7.5 containing 0.01% Tween-20) in columns 3 and 4 as negative control (no enzyme) and 100 nM JMJD2E final concentration in columns 1,2, and 5-48. Assay Steps: Enzyme and buffer solutions (3 uL) were dispensed into a 1,536-well Greiner black solid-bottom assay plate. The library compounds (23 nL) were transferred using a Kalypsys pintool equipped with 1,536-pin array. The plate was incubated at room temperature (15 min), and then a 1 uL aliquot of substrate solution was added to initiate the reaction. The plate was transferred to ViewLux imager where an initial reading using standard UV optics (Ex 340 nm, Em 450 nm) was obtained. The plate was then removed from the reader, incubated for 30 minutes at room temperature, and returned to the reader for a second fluorescence reading. A fully automated robotic screening system (Kalypsys Inc, San diego, CA) was used to perform the above steps as described previously (Michael 2008). Compound plates containing DMSO as a vehicle-only control were included at regular interval throughout the screen to monitor any systematic trend in the assay signal associated with reagent dispenser variation or decreases in enzyme specific activity. For activity calculations, percent values were computed as the difference in fluorescence intensity between last and first time points. […]

Chain of Lysine-specific demethylase 4E (Homo sapiens) (B2RXH2 1-337 limits assumed): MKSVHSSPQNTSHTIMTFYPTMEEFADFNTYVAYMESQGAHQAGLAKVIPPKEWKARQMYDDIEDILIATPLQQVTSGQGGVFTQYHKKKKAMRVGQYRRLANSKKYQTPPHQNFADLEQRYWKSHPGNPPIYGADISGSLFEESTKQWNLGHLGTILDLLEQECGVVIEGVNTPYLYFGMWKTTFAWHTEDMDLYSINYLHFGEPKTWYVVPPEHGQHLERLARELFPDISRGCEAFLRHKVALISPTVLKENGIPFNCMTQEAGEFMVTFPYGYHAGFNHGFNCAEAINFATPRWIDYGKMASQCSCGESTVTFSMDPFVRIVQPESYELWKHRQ

Potency, active:
Oc1c(CN2CCCC2)cc(COCc2ccccc2)c2cccnc12 5.01 µM
O=C1CC(Sc2ncn[nH]2)C(=O)N1c1ccccc1 (stereo unspecified) 7.08 µM
Nc1ccc(Nc2cc(O)c3ncccc3c2)cc1 28.2 µM
Oc1ccc(/C=C/c2c(F)cccc2F)c2cccnc12 9.13 µM
Cc1ccc(N2C(=O)CC(Sc3ncn[nH]3)C2=O)cc1 (stereo unspecified) 5.01 µM
Oc1cccc2cc(-c3ccncc3)cnc12 18.2 µM
